Experimental data reported in PubChem BioAssay.
Active and inactive are the calls of the source.

How the values were obtained:
Albumin (Bos taurus) = Albumin (Bos taurus) (UniProt P02769); assay: compounds binding labelled BSA control protein – biochemical, small-molecule microarray, Alexa647 label, 635/667 nm fluorescence, artefact control for SMM control protein annotation, profiling panel (AID 1118); details: BSA-A647 binding, fluorescence 635 nm, higher = more signal;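 also: score merges 667 nm emission intensity and signal-to-noise per printed compound spot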
[1] = probe aXIP binding to arrayed compounds – biochemical, NeuroSMM set, 635/667 nm fluorescence, primary screen (AID 1119); details: small-molecule microarray, higher = more signal, called active from +8 up or from −8 down;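 also: probe is the protein aXip251-270 applied at 1 µg/mL to compound-printed slides; binding of probe to printed compounds measured as 667 nm fluorescence plus signal to noise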
[2] = probe aNOTCH3 binding on compound microarray – biochemical, small-molecule microarray, 635/667 nm fluorescence, primary screen (AID 1120); details: higher = more signal;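 also: probe is a biotin-tagged antibody raised against NOTCH3 rather than NOTCH3 protein; score merges spot fluorescence near 667 nm with spot signal to noise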
[3] = probe aNOTCH2 binding on compound microarray – biochemical, small-molecule microarray, 635/667 nm fluorescence, primary screen (AID 1121); details: higher = more signal;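 also: score merges feature fluorescence read at 667 nm with its signal to noise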
[4] = biological target: Carbonic anhydrase 2 (Homo sapiens) (UniProt P00918); assay: compounds binding carbonic anhydrase 2 – biochemical, small-molecule microarray, Alexa647-labelled CAII, profiling panel (AID 1122); details: CAII-A647 binding fluorescence, higher = more signal
[5] = COS7 lysate on small-molecule microarray, probe aHis, 635 nm (AID 1123); details: COS7 cell lysate, fluorescence, higher = more signal;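 also: z-score combines 667nm fluorescence intensity with signal-to-noise per printed compound spot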
[6] = probe aLAP1 signal on lysate-treated microarray – cell lysate, small-molecule microarray, COS7 lysate, primary screen (AID 1124); details: probe aLAP1, fluorescence, higher = more signal;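 also: lysate comes from COS7 cells expressing LAP1 and is applied at 0.3 µg/mL; score merges spot fluorescence near 667 nm with signal-to-noise over triplicate slides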
Sam68 (KHDRBS1) = assay: compounds binding KHDRBS1 protein – biochemical, small-molecule microarray, 635 nm fluorescence, primary screen (AID 1125); details: higher = more signal;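 also: score merges 667 nm channel intensity with signal to noise over triplicate slides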
[7] = system: Chordin-like protein 2 (CHRDL2); assay: compounds binding chordin-like 2 – biochemical, small-molecule microarray, 635 nm fluorescence, primary screen (AID 1126); details: fluorescence 635 nm, higher = more signal;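 also: printed compound slides probed with Chrdl2 protein at 4 µg/mL for 1 h at 4 C; score merges 667 nm emission intensity with signal to noise over three replicate slides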
[8] = biological target: Concanavalin-A (Canavalia ensiformis) (UniProt P02866); assay: compounds binding concanavalin A lectin – biochemical, small-molecule microarray, Alexa647 label, 635 nm, artefact control for SMM control protein annotation, primary screen (AID 1127); details: ConA-A647 binding fluorescence, higher = more signal;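 also: z combines 667 nm emission intensity with signal-to-noise across three replicate slides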
Sequence of Concanavalin-A (Canavalia ensiformis) (P02866 whole entry, looked up): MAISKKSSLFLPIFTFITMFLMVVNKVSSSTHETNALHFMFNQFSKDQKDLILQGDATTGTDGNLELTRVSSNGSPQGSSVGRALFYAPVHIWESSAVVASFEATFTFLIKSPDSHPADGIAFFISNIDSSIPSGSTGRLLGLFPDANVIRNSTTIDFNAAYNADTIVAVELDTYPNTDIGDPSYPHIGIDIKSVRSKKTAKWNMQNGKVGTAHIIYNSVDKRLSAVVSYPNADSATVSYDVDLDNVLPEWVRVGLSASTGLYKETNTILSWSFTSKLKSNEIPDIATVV

Sequence of Albumin (Bos taurus) (P02769 whole entry, looked up): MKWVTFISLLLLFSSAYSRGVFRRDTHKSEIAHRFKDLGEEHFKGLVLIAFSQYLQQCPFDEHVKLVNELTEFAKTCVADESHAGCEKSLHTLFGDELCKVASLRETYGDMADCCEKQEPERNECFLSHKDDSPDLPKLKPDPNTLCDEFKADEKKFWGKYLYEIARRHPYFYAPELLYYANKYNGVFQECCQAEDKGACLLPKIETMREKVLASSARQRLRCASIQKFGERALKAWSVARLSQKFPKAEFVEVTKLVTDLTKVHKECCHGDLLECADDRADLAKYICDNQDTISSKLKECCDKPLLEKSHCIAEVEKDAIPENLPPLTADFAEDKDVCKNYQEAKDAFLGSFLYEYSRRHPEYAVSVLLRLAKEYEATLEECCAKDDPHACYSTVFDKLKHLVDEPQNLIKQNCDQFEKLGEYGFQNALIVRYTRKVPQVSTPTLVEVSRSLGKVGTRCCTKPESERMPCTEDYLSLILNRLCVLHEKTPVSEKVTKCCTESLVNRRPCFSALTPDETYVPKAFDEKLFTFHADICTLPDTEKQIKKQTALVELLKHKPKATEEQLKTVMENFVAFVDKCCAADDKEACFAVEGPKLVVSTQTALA

Structure (SMILES) | composite z-score (Albumin (Bos taurus)) | composite Z-score [1] | composite z-score [2] | composite z-score [3] | composite z-score [4] | composite z-score [5] | composite z-score [6] | composite z-score (Sam68 (KHDRBS1)) | composite z-score [7] | composite z-score [8]
CC(C)(C)OC(=O)CC[C@]1(C(N)=O)N=C(c2ccc(OCCCO)cc2)O[C@H]1c1ccccc1CN=[N+]=[N-] | 0.712 | 0.523 (inactive) | 0.761 | 0.234 | 0.981 | 3.63 | 0.666 | 1.33 | -0.894 | 0.831
CCCC[C@H]1OB(O)C[C@H]2C1=C(COC)C[C@H]1C(=O)C=CC(=O)[C@H]12 | -0.183 | 0.727 (inactive) | 0.029 | 0.144 | -0.104 | -0.279 | -0.236 | 0.684 | 0.676 | 0.486
C=CCOC(=O)[C@@H]1[C@H]2C(=O)O[C@H](c3ccccc3)[C@H](c3ccccc3)N2[C@H](c2ccc(OCCOC(=O)[C@H]3C[C@H]4C(=O)NCC(=O)N4[C@H]3c3ccc(O)cc3)cc2)[C@@]12C(=O)Nc1ccc(I)cc12 | -1.07 | 0.683 (inactive) | -0.0711 | -0.117 | 0.323 | 1.94 | -0.159 | 1.29 | 0.826 | 1.16
CC(C)C[C@@H]1NC(=O)[C@H]2C[C@@H](C(=O)NCCCCCNC(=O)CS)[C@@H](c3ccc(O)cc3)N2C1=O | -0.796 | 0.0136 (inactive) | -0.171 | -0.144 | 0.414 | 2.08 | 0.873 | 1.31 | 0.795 | 0.885
COCCOC(=O)N1C(=O)[C@@]2(c3cc(C#CC4=CCCCC4)ccc31)[C@H](c1ccc(OCCO)cc1)N1[C@H](c3ccccc3)[C@H](c3ccccc3)OC(=O)[C@H]1[C@@H]2C(=O)N1CCCCCCC1 | 0.263 | 2 (inactive) | 0.809 | 0.0784 | 0.623 | 2.41 | 0.903 | 1.3 | 0.91 | 1.11
CC(C)CNC(=O)[C@@]1(C)c2ccccc2C(=O)N(Cc2cc(F)cc(C(F)(F)F)c2)[C@H]1c1ccc(CO)cc1 | 0.621 | -0.17 (inactive) | -0.0044 | -0.046 | 0.284 | 1.2 | 0.615 | 1.17 | 0.443 | 0.771
CC(C)(C)N1CC=CC23O[C@@H]4/C=C\CCCOC(=O)C4[C@H]2C(=O)N(CCCCCCO)[C@@H]3C1=O (stereo not given in full) | 0.708 | -0.617 (inactive) | -0.284 | -0.117 | 0.938 | 0.185 | 0.495 | -1.35 | -1.25 | -1.42
C=C(CCCC)C(=O)CC[C@H](OC(=O)c1cccnc1)c1ccc(CO)o1 | 0.133 | 0.0385 (inactive) | 0.19 | -0.0323 | 0.555 | 1.07 | 1.06 | 1.3 | 0.608 | 1.1
N[C@@H](Cc1ccccc1)Cn1cc(C2(O)CCCCC2)nn1 | -0.052 | -0.116 (inactive) | -0.014 | -0.14 | -0.29 | 0.451 | 0.0682 | 0.525 | 0.0155 | 0.88
CN1C(=O)[C@]2(CCC(=O)OC(C)(C)C)N=C(c3ccc(OCCCO)cc3)O[C@@H]2c2ccccc21 | 0.272 | 0.0786 (inactive) | -0.117 | -0.12 | 0.709 | 2.69 | -0.313 | 1.28 | 0.149 | 1.12
C=CCC(OC(C)=O)[C@@H]1[C@@H](N(Cc2cc3ccccc3o2)C(=O)c2cccc3ccccc23)c2cc(OCCCO)ccc2N1C(=O)c1ccc2ccccc2c1 (stereo not given in full) | 0.163 | -0.73 (inactive) | -0.0647 | -0.0906 | 0.229 | 0.542 | -0.177 | -0.0368 | 0.556 | -0.259
[N-]=[N+]=NCc1ccccc1C[C@]1(C(=O)N2CCOCC2)N=C(c2ccc(OCCCO)cc2)O[C@H]1c1ccccc1CN=[N+]=[N-] | 0.954 | -0.161 (inactive) | 0.598 | 0.502 | 0.802 | 3.34 | 0.853 | 1.3 | -0.655 | 1.14
CC(C)C[C@@H]1NC(=O)[C@@]23C(=O)N[C@@H](Cc4ccccc4)C2[C@H](C)[C@@]2(C)O[C@H]2C3/C=C/C/C=C\CNC(=O)[C@@H](CC(C)C)NC1=O (stereo not given in full) | 0.757 | 0.183 (inactive) | -0.0311 | -0.167 | 0.599 | 0.925 | 0.285 | 1.3 | 0.732 | -1.14
CCCC=C(CCC)[C@@H](NS(=O)(=O)c1ccc(Cl)cc1)c1ccccc1 | 0.046 | -0.0223 (inactive) | -0.056 | 0.194 | 0.281 | 0.829 | 1.28 | 0.127 | -0.845 | 0.205
COCCOC(=O)N1C(=O)[C@@]2(c3ccccc31)[C@H](C(N)=O)[C@H]1C(=O)O[C@H](c3ccccc3)[C@H](c3ccccc3)N1[C@@H]2c1ccc(OCCO)cc1 | 0.787 | 1.32 (inactive) | -0.0055 | -0.123 | 0.508 | 1.74 | 0.103 | 1.31 | 0.33 | 1.15
Cc1ccccc1C(O)C1C=CC2C(=O)N(c3ccccc3)C(=O)C2N1Nc1ccccc1F (stereo not given) | 1.03 | 0.805 (inactive) | 0.195 | 0.161 | 0.77 | 3.01 | -0.0703 | 1.23 | -0.52 | 1.09
CC(C)C(=C=CC[C@@H](O)c1ccccc1OCCO)C[C@@H](O)c1cc(Cl)cc(Cl)c1O | 0.77 | -0.235 (inactive) | 0.156 | -0.147 | 0.68 | 1.76 | 0.632 | 1.26 | 0.784 | 0.612
CCc1cccc(NC(=O)O[C@H]2[C@H](OC(=O)Nc3ccc4c(c3)OCO4)[C@H](OC(=O)Nc3ccc4c(c3)OCO4)[C@@H](OC)O[C@@H]2CO)c1 | 0.208 | 1.31 (inactive) | 0.337 | 0.817 | 0.486 | 2.46 | -0.0378 | 1.29 | -0.0095 | 1.14
CCC[C@@H]1[C@@H](Sc2ccccc2)[C@@H](C(=O)O)[C@H](c2ccc(C)cc2)N1S(=O)(=O)c1ccc(C)cc1 | 0.771 | 0.398 (inactive) | 0.322 | -0.0794 | 0.594 | 2.65 | 1.39 | 1.33 | -0.432 | 1.23
CC#CCO[Si](C#CCCCCCC)(C(C)C)C(C)C | -0.611 | -0.244 (inactive) | -0.597 | -0.192 | -0.553 | -0.0607 | -0.529 | 0.204 | -2.33 | -2.41
CCOC(=O)C1=CCC(c2cc3ccccc3[nH]2)N(S(=O)(=O)c2ccccc2[N+](=O)[O-])C1 (stereo not given) | 0.476 | 4.63 (inactive) | 0.051 | -0.188 | 0.674 | 2.37 | 0.375 | 0.644 | 0.0846 | 0.558
